Data on eight compounds can be found in PubChem BioAssay (Tox21).

The nature of experiment [1]: A CellTox Green Cytotoxicity Assay to monitor cytotoxicity in HEK293 cells - 32 hour (AID 1224881). Note: nearly all actives have a fitted effect of over 40% in size. Note: potency is the fitted concentration of half-maximal effect. Put shortly: (§1)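 Each value comes from one timepoint of a single continuous run in which HEK293 cells with CellTox Green were exposed to compound for up to 40 h at 37 C, dye fluorescence rising with cell death.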
A short description of experiment [2]: A CellTox Green Cytotoxicity Assay to monitor cytotoxicity in HepG2 cells - 0 hour (AID 1224882). Note: nearly all actives have a fitted effect of over 35% in size. In short, it runs like this:
(§2)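 Continuous culture of HepG2 cells with a membrane-impermeant DNA dye; rising fluorescence marks dead cells. Compound exposure lasted up to 40 h at 37 C, with reads every 8 h from 0 h.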

Experiment [3] in a line: A CellTox Green Cytotoxicity Assay to monitor cytotoxicity in HepG2 cells - 32 hour (AID 1224883). Note: nearly all actives have a fitted effect of over 50% in size. Note: potency is the fitted concentration of half-maximal effect. Put shortly: as §2
A short description of experiment [4]: A CellTox Green Cytotoxicity Assay to monitor cytotoxicity in HEK293 cells - 8 hour (AID 1224884). Note: nearly all actives have a fitted effect of over 35% in size. In short, it runs like this:
as §1

Experiment [5] in a line: qHTS RealTime-Glo MT Cell Viability Assay in HepG2 cells - 16 hour (AID 1224885). Note: nearly all actives have a fitted effect of over 50% in size. Note: potency is the fitted concentration of half-maximal effect. Put shortly:
(§3)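 Compound treatment began 5 h after plating HepG2 cells (600/well) with NanoLuc luciferase and prosubstrate. Plates stayed at 37 C for 40 h; luminescence was captured at six time points, 0 h through 40 h.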
For orientation: In qHTS, concentration-response curves come from the screen itself.

Experiment [6] in a line: A CellTox Green Cytotoxicity Assay to monitor cytotoxicity in HEK293 cells - 16 hour (AID 1224888). Note: nearly all actives have a fitted effect of over 35% in size. Put shortly:
as §1

A short description of experiment [7]: qHTS RealTime-Glo MT Cell Viability Assay in HepG2 cells - 0 hour (AID 1224889). Note: nearly all actives have a fitted effect of over 50% in size. In short, it runs like this: as §3
Experiment [8] can be described thus: A CellTox Green Cytotoxicity Assay to monitor cytotoxicity in HepG2 cells - 8 hour (AID 1224890). Note: nearly all actives have a fitted effect of over 45% in size. Note: potency is the fitted concentration of half-maximal effect. Put shortly: as §2
The nature of experiment [9]: qHTS assay to identify small molecule antagonists of the androgen receptor (AR) signaling pathway using the MDA cell line in the presence of 0.5 nM R1881 - cell viability counter screen (AID 1259242). Note: nearly all actives have a fitted effect of over 45% in size. Put shortly: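 Fluorescence from CellTiter-Fluor, which reports protease activity of live cells, was read 30 min after reagent addition to MDA-kb2 cells that had been incubated 16 hr with compound and 0.5 nM R1881.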

Experiment [10] is described as follows: qHTS assay to identify small molecule HDAC inhibitors (AID 1259364). Note: top concentration of the series differs between compounds; nearly all actives have a fitted effect of over 45% in size. Put shortly:
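Endogenous HDAC class I/II activity was measured in wild-type HCT-116 cells by HDAC-Glo luminescence after 2 h compound treatment.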

Experiment [11] in a line: qHTS assay to identify small molecule HDAC inhibitors - cell viability counter screen (AID 1259365). Note: series mostly up to about 92 µM; nearly all actives have a fitted effect of over 50% in size. Put shortly: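 HCT-116 (wild type), 1,500 cells/well, overnight 37C/5% CO2; compound in DMSO 2hr; CellTiter-Glo 30min RT; luminescence read.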
Experiment [12] can be described thus: qHTS assay to identify small molecule antagonists of the sonic hedgehog signaling (Shh) pathway - cell viability counter screen (AID 1259367). Note: nearly all actives have a fitted effect of over 55% in size. Note: potency is the fitted concentration of half-maximal effect. Put shortly:
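After a 4 hr settling period, 3T3 Gli1-Luc cells were treated with DMSO-dissolved chemicals and conditioned medium, kept 24 hr at 37C in 5% CO2, and assayed for viability by CellTiter-Fluor fluorescence following 1 hr reagent incubation.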

A short description of experiment [13]: qHTS assay to identify small molecule agonists of the sonic hedgehog signaling (Shh) pathway (AID 1259368; calls by dose curve;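 note: NIH/3T3-derived 3T3Gli1-Luc cells carrying a stable Gli1-driven firefly luciferase reporter; series mostly up to about 92 µM; nearly all actives have a fitted effect of over 15% in size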). Put shortly: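 Luminescent signal was taken as a measure of Gli1-controlled luciferase expression in stably transfected NIH/3T3-derived cells that had been treated for 24 hr with compounds delivered in DMSO.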
Experiment [14] in a line: qHTS assay to identify small molecule phospholipidosis (PLD) inducers (AID 1259344; active = well fitted curve in the direction sought with a large enough effect; an effect the other way counts as inactive or inconclusive). In short, it runs like this:
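HepG2 cells grown on collagen I take up LipidTOX Red while exposed to compound for 24 h; after fixation they are imaged at 20x and pit metrics are extracted.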

Experiment [15] in a line: qHTS RealTime-Glo MT Cell Viability Assay in HEK293 cells - 24 hour (AID 1224886). Note: nearly all actives have a fitted effect of over 50% in size. Note: potency is the fitted concentration of half-maximal effect. Put shortly:
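Quantitative high-throughput screen of the Tox21 10K library in HEK293: cells and RealTime-Glo reagents plated together, compound added at 5 h, luminescence monitored through 40 h at 37 C.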

Experiment [16] in a line: qHTS RealTime-Glo MT Cell Viability Assay in HEK293 cells - 8 hour (AID 1224887). Note: nearly all actives have a fitted effect of over 50% in size. Note: potency is the fitted concentration of half-maximal effect. Put shortly: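 qHTS format; HEK293 cells with NanoLuc/prosubstrate reagent, 37 C/5% CO2 for 5 h pre-dosing; compounds 23 nL in DMSO; luminescence at each time point reflects viable cells.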
Experiment [17] can be described thus: qHTS assay to identify small molecule antagonists of the estrogen receptor alpha (ER-alpha) signaling pathway using the BG1 cell line in the presence of 0.1 nM 17-beta-estradiol - cell viability counter screen (AID 1259241). Note: nearly all actives have a fitted effect of over 40% in size. Put shortly:
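Live-cell protease activity (CellTiter-Fluor fluorescence, 30 min) was read in the same wells after VM7Luc4E2 cells had been exposed to compounds with 0.1 nM 17beta-estradiol for 22 hr at 37C.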

Experiment [18] concerns the target Androgen receptor (Homo sapiens) (UniProt P10275). Briefly: qHTS assay to identify small molecule antagonists of the androgen receptor (AR) signaling pathway using the MDA cell line in the presence of 0.5 nM R1881 (AID 1259243). Note: nearly all actives have a fitted effect of over 50% in size. Note: potency is the fitted concentration of half-maximal effect. In short, it runs like this:
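Inhibition of R1881 (0.5 nM final) induced reporter signal was measured in human MDA-kb2 cells; note the MMTV promoter also responds to GR. Exposure lasted 16 hr at 37C.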

The target in experiment [19] is Estrogen receptor (Homo sapiens) (UniProt P03372). Briefly: qHTS assay to identify small molecule antagonists of the estrogen receptor alpha (ER-alpha) signaling pathway using the BG1 cell line in the presence of 0.1 nM 17-beta-estradiol (AID 1259244). Note: nearly all actives have a fitted effect of over 50% in size. Note: potency is the fitted concentration of half-maximal effect. In short, it runs like this:
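Quantitative high-throughput screen in VM7Luc4E2 cells: compound plus 0.1 nM E2 (final), 22 h, 37C, 5% CO2; ONE-Glo added, 30 min room temperature, luminescence measured.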

A short description of experiment [20]: qHTS assay to identify small molecule agonists of the sonic hedgehog signaling (Shh) pathway - cell viability counter screen (AID 1259366). Note: nearly all actives have a fitted effect of over 50% in size. In short, it runs like this: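 CellTiter-Fluor fluorescence read-out, 1 hr at 37C, added after 23hr compound exposure. Cells: 3T3 Gli1-Luc, an NIH/3T3 clone with stably integrated Gli1-Luc reporter, plated 4hr before compound.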

Several values for one entry are separate records, joined by “and”; a condition that tells them apart may be missing. Equal entries are not always repeated. Records with an inconclusive call do not appear. Activity calls are given as the source filed them. Unless noted, calls come from the whole dose curve; as a rule, active = well fitted curve in the direction sought with a large enough effect in the repeat runs; inconclusive = weak or mixed curves; inactive = no such curve, though single readings can be large; an effect the other way counts as inactive or inconclusive.

Chain of Androgen receptor (Homo sapiens) (P10275 whole entry, looked up): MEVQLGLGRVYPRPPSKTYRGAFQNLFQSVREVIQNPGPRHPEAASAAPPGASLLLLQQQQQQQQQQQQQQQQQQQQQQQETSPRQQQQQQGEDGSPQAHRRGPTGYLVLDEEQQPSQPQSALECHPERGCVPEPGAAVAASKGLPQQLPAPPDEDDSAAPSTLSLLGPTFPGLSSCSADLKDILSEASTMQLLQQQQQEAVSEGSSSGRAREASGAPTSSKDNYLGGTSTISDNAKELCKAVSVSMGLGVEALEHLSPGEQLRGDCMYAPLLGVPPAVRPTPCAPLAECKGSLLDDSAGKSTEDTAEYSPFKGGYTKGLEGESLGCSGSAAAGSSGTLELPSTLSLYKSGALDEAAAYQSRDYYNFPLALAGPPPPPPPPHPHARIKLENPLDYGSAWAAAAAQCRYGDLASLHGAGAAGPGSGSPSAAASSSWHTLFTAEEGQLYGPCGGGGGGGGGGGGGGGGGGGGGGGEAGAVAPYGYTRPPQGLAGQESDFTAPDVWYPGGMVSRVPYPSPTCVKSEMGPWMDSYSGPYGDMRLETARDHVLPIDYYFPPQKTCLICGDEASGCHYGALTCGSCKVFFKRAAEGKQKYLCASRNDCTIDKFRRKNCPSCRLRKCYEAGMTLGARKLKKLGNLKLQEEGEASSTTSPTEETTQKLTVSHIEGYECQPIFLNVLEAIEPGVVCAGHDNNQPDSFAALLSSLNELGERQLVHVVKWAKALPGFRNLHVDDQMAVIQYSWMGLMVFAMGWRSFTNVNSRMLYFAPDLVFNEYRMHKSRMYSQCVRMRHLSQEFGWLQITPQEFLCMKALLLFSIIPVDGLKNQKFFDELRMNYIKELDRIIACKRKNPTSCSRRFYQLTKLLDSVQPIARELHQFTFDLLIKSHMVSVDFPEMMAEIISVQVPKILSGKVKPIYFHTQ
Chain of Estrogen receptor (Homo sapiens) (P03372 whole entry, looked up): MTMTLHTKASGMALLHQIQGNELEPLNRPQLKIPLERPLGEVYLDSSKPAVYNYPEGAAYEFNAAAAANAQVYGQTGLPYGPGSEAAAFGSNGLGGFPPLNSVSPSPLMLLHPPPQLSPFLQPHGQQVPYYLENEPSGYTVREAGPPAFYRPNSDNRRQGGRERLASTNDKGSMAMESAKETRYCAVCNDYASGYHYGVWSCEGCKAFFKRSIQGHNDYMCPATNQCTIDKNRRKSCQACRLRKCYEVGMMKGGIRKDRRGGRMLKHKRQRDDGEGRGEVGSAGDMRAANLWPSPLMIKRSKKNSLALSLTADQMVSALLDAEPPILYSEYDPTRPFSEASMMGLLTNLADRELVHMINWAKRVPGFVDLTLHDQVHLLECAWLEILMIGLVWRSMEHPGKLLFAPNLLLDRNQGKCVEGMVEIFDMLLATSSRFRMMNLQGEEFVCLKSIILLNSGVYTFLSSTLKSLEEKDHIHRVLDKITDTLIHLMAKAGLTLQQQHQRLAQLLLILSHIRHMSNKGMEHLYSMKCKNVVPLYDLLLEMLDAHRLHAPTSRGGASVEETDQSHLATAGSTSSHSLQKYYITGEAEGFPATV

As to `c1ccc2c(c1)cc1ccc3cccc4ccc2c1c34`, the Potency result in experiment [1], in [2], in experiment [4], in experiment [5], in [6] and in [7] was “inactive” in each case. For the same compound, the Potency entry in experiment [8], in experiment [9], in [10], in experiment [11], in [12] and in experiment [13] was “inactive” throughout. Besides, the Potency in [3] is 7.05 µM (active).
Turning to `O=C1C[C@@H]2OCC=C3CN4CC[C@]56c7ccccc7N1[C@H]5[C@H]2[C@H]3C[C@H]46`, the Potency result in experiment [1], in experiment [2], in [3], in experiment [4], in experiment [5] and in experiment [6] was “inactive” throughout. Moreover, the Potency entry in [7], in experiment [8], in experiment [9], in [10], in experiment [11] and in [13] was “inactive” in each case. In experiment [14], the compound was called inactive.
For the compound `S=C=Nc1ccccc1`, the Potency result in [1], in experiment [3], in experiment [4], in [5], in experiment [15] and in experiment [16] was “inactive” in each case. The Potency result in [6], in experiment [7], in experiment [8], in experiment [17], in experiment [9] and in [18] was “inactive” in each case. Besides, the Potency entry in experiment [19], in [10], in experiment [11], in [20], in experiment [12] and in experiment [13] was “inactive” each time.
As for `Oc1cc(Cl)c(Cl)c(Cl)c1Cl`, the Potency result in experiment [1], in experiment [2], in [4], in [5], in [6] and in [7] was “inactive” throughout. In addition, the Potency entry in experiment [8], in experiment [17], in [10], in [11] and in experiment [13] was “inactive” in each case. The Potency is 47.8 µM (active) in experiment [15] and 29.9 µM (active) in experiment [19].
For `O=S1OCC2C(CO1)C1(Cl)C(Cl)=C(Cl)C2(Cl)C1(Cl)Cl` (stereo not drawn), the Potency is 49 µM (active) and 54.9 µM (active) in experiment [1]; 54.9 µM (active) in [3]; 48.9 µM (active) in [5]; 43.6 µM (active) in [16]; 54.9 µM (active) in experiment [8]; 48.6 µM (active) and 54.4 µM (active) in experiment [18]. Besides, the Potency in [12] is 48.5 µM (active). Further, the Potency result in [2], in [7], in [17], in [9], in [19] and in experiment [10] was “inactive” in each case. In addition, the Potency entry in experiment [13] was “inactive”.
Regarding `C[C@H]1[C@H](c2ccc(Cl)cc2)SC(=O)N1C(=O)NC1CCCCC1`, the Potency result in experiment [1], in experiment [2], in experiment [3], in [5], in [6] and in experiment [7] was “inactive” each time. Moreover, the Potency entry in experiment [8], in experiment [17], in experiment [10], in [11], in [20] and in [12] was “inactive” throughout. The Potency entry in [13] is “inactive”. For the same compound, the Potency was 43.6 µM (active) in [15], 38.9 µM (active) in [16], 48.6 µM (active) in experiment [18] and 61.1 µM (active) in [19].
With `CN1[C@@H]2CC[C@H]1CC(O)C2` (stereo partly drawn), the Potency entry in experiment [1], in experiment [3], in [4], in [5], in experiment [15] and in experiment [16] was “inactive” throughout. The Potency entry in experiment [6], in experiment [7], in [8], in experiment [17], in [9] and in [19] was “inactive” each time. Moreover, the Potency result in [20], in [12] and in experiment [13] was “inactive” each time.
Take `CCCCC(CC)COC(=O)OOC(C)(C)C` (stereo not drawn): the Potency entry in experiment [1], in [3], in [4], in experiment [5], in experiment [15] and in [6] was “inactive” each time. Also, the Potency result in experiment [7], in [8], in experiment [17], in [9], in experiment [10] and in [11] was “inactive” throughout. The Potency entry in experiment [20], in [12] and in experiment [13] was “inactive” each time.
